# Source: PubChem BioAssay (Tox21)
# Results filed as inconclusive are left out. Where a call stands in place of a potency, no number is given. Calls of active or inactive are those of the source. Calls come from the whole dose curve.
# Assay: qHTS assay for small molecule agonists of the p53 signaling pathway - cell viability (AID 651633);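 note: p53RE-bla HCT reporter cells with a stable beta-lactamase p53 reporter; nearly all actives have a fitted effect of over 30% in size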
# Details: p53RE-bla HCT-116 viability, ATP luminescence, 16 h; series mostly up to 83.3 µM; activity change, negative = cytotoxicity: at the top concentration
# Outline: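 p53RE-bla cells, seeded at 4,000 per well and rested 5 h at 37 C/5% CO2, received compounds in DMSO for 16 h at 37 C. CellTiter-Glo was then added, and luminescence was read after 30 min at room temperature to gauge cytotoxicity.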
SMILES,"activity change, negative = cytotoxicity",Potency
CCCCC(CC)COC(=O)C(C#N)=C(c1ccccc1)c1ccccc1 (stereo not drawn),-18.5% (inactive),
O=C(Oc1ccccc1)c1ccccc1,,inactive
CC1CCC(C(C)C)C(O)C1 (stereo not drawn),,inactive
CCCCCCCCCCCCOCCO,18% (inactive),
CCCSc1ccc2nc(NC(=O)OC)[nH]c2c1,,inactive
O=C(O)CCCC[C@@H]1SC[C@@H]2NC(=O)N[C@@H]21,,inactive
CCc1ccc(CCOc2ccc(CC3SC(=O)NC3=O)cc2)nc1 (stereo not drawn),,inactive
COc1ccc2cc([C@H](C)C(=O)O)ccc2c1,,inactive
COCCCOc1ccnc(CS(=O)c2nc3ccccc3[nH]2)c1C (stereo not drawn),,inactive
O=C(O)c1cc(C(=O)O)cc(S(=O)(=O)O)c1,,inactive
Cc1ccc2oc(=O)ccc2c1,,inactive
Cc1occc(=O)c1O,,inactive
CCN(CC)c1ccc(C(=O)c2ccccc2C(=O)O)c(O)c1,,inactive
CC(C)c1ccc(S(=O)(=O)O)cc1,,inactive
O=C(O)c1ccccc1C(c1ccc(O)cc1)c1ccc(O)cc1,-0.865% (inactive),
COS(C)(=O)=O,,inactive
CCCCCC/C(C=O)=C\c1ccccc1,,inactive
CCCCCC1=CCCC1=O,,inactive
CCCCCOC(C)=O,,inactive
CCCCC(CC)COC(=O)CCCCC(=O)OCC(CC)CCCC (stereo not drawn),,inactive
COc1ccc(NC(C)=O)cc1N,,inactive
Cc1cccnc1,,inactive
NNc1nncc2ccccc12,,inactive
CC1=CCC2CC1C2(C)C (stereo not drawn),,inactive
O=C(O)CCCCCCCCCCC(=O)O,,inactive
CC(=O)Nc1ccccc1,,inactive
CC(=O)CC(=O)Nc1ccccc1,,inactive
OCC(CO)(CBr)CBr,,inactive
